Laboratory results reported in PubChem BioAssay (Tox21).
Values joined by “and” are separate entries in the source; they are usually repeats but may differ in a detail not shown here. Equal values may be shown once. Inconclusive results are not listed. More than one record can exist for a structure, and the calls need not agree. Active and inactive are the calls of the source. Unless noted, the call rests on the fitted dose curve.

Experiments:
[1] = qHTS assay to identify small molecule antagonists of the sonic hedgehog signaling (Shh) pathway (AID 1259369); further: nearly all actives have a fitted effect of over 45% in size; further: potency means the concentration at half of the fitted maximal effect
Outline: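 Antagonist mode: compound added to 3T3 Gli1-Luc cells followed by conditioned-medium stimulation, 24 h at 37 C, 5% CO2. Inhibition taken as loss of Gli1-driven luciferase luminescence.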

[2] = target: Estrogen receptor beta (Homo sapiens) (UniProt Q92731); test: qHTS assay to identify small molecule antagonists of the estrogen receptor beta (ER-beta) signaling pathway (AID 1259378; active means well fitted inhibition curve with a large enough effect in the signal ratio in the repeat runs, not every such curve was filed as active; the % refers to the signal ratio)
Estrogen receptor beta (Homo sapiens), sequence (Q92731 whole entry, looked up): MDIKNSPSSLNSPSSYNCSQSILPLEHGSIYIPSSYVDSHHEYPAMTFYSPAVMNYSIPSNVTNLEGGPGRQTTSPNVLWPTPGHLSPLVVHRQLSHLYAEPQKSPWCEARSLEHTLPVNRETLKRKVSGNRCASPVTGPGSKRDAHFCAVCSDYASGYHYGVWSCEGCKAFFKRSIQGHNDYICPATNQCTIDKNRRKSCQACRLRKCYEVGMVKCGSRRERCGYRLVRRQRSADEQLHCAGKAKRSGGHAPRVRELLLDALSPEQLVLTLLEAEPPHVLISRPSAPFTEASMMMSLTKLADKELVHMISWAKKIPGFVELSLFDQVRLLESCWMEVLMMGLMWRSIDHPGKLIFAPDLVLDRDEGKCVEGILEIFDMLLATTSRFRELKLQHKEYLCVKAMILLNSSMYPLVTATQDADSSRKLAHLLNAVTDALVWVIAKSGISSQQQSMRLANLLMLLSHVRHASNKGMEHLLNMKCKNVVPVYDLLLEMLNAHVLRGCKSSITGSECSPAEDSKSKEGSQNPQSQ
Outline: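 ER-beta-UAS-bla HEK293T (GripTite) cells in 2% charcoal-stripped FBS medium were preincubated 6 hr at 37C, dosed with compound, then stimulated with 1 nM E2 (final) for 16 hr; beta-lactamase reporter read by B/G FRET fluorescence after 2 hr substrate loading.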

[3] = qHTS assay to identify small molecule agonists of the androgen receptor (AR) signaling pathway in the presence of an antagonist - cell viability counter screen (AID 1259379; active means well fitted curve in the direction sought with a large enough effect in the repeat runs; an effect the other way counts as inactive or inconclusive;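 further: MDA-kb2 human breast cancer cells carrying an MMTV luciferase reporter; series mostly up to about 92 µM; nearly all actives have a fitted effect of over 25% in size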)
Outline: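 Cytotoxicity counter-screen run in the same wells as the nilutamide-challenged (3.0 µM final) AR agonist assay in MDA-kb2 cells. Compounds tested at 15 concentrations for 16 h, 37 °C without CO2; CellTiter-Fluor fluorescence read.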

[4] = qHTS assay to identify small molecule agonists of the estrogen receptor beta (ER-beta) signaling pathway - cell viability counter screen (AID 1259380; active means well fitted curve in the direction sought with a large enough effect in the repeat runs; an effect the other way counts as inactive or inconclusive; further: nearly all actives have a fitted effect of over 30% in size)
Outline: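 Cell viability counter screen: CellTiter-Glo luminescence (30 min, room temperature) measured in the same wells as the beta-lactamase readout, after 16 hr compound exposure at 37C of ER-beta-bla HEK293T cells in 2% charcoal-stripped FBS medium.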

[5] = qHTS assay to identify small molecule antagonists of the estrogen receptor beta (ER-beta) signaling pathway - cell viability counter screen (AID 1259382; active means well fitted curve in the direction sought with a large enough effect in the repeat runs; an effect the other way counts as inactive or inconclusive; further: series mostly up to about 92 µM; nearly all actives have a fitted effect of over 55% in size)
Outline: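 Cytotoxicity was measured in the same wells by CellTiter-Glo luminescence after 30 min at room temperature. Cells were ER-beta-bla HEK293T in charcoal-stripped serum, given compound together with 1 nM E2 and incubated 16 h at 37C.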

[6] = target: Estrogen receptor (Homo sapiens) (UniProt P03372); test: qHTS assay to identify small molecule agonists of the estrogen receptor alpha (ER-alpha) signaling pathway in the presence of an antagonist (AID 1259383); further: top concentration of the series differs between compounds; nearly all actives have a fitted effect of over 15% in size
Estrogen receptor (Homo sapiens), sequence (P03372 whole entry, looked up): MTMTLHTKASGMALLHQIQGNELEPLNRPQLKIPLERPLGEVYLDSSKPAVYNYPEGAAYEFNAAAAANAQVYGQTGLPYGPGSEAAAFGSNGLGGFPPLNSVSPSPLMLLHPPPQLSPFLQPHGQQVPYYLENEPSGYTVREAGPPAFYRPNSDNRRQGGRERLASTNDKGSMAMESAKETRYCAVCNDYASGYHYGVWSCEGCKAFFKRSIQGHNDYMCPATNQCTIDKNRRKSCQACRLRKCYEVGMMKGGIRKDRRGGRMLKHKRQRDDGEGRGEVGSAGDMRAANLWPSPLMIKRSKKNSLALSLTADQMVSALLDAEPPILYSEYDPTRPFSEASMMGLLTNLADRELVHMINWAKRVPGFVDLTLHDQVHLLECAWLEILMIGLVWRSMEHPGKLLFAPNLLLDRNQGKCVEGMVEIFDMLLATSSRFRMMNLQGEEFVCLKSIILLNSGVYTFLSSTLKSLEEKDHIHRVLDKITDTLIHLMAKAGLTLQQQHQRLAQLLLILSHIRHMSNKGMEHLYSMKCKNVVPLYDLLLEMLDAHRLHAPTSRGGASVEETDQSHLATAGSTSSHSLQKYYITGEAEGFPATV
Outline: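 Agonist-mode confirmation run in the presence of 10.0nM (final) ICI-182,780 antagonist. The reporter was ERE-driven luciferase in VM7Luc4E2 cells, grown in charcoal-stripped serum. Cells were exposed to 15-concentration compound series for 22hr, then ONE-Glo luminescence was read.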

[7] = qHTS assay to identify small molecule agonists or antagonists of the thyroid stimulating hormone receptor (TSHR) signaling pathway - wild type cell line counter screen (AID 1259384)
Outline: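 Wild-type HEK293 cells were plated 18 h at 37 C/5% CO2, pin-dosed with compound plus Ro20-1724 medium, held 30 min at room temperature, then given cAMP-d2 and anti-cAMP-cryptate; fluorescence was read after 1 h. Fifteen concentrations, triplicate.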

[8] = target: Thyrotropin receptor (Homo sapiens) (UniProt P16473); test: qHTS assay to identify small molecule antagonists of the thyroid stimulating hormone receptor (TSHR) signaling pathway (AID 1259385); further: nearly all actives have a fitted effect of over 20% in size
Thyrotropin receptor (Homo sapiens), sequence (P16473 whole entry, looked up): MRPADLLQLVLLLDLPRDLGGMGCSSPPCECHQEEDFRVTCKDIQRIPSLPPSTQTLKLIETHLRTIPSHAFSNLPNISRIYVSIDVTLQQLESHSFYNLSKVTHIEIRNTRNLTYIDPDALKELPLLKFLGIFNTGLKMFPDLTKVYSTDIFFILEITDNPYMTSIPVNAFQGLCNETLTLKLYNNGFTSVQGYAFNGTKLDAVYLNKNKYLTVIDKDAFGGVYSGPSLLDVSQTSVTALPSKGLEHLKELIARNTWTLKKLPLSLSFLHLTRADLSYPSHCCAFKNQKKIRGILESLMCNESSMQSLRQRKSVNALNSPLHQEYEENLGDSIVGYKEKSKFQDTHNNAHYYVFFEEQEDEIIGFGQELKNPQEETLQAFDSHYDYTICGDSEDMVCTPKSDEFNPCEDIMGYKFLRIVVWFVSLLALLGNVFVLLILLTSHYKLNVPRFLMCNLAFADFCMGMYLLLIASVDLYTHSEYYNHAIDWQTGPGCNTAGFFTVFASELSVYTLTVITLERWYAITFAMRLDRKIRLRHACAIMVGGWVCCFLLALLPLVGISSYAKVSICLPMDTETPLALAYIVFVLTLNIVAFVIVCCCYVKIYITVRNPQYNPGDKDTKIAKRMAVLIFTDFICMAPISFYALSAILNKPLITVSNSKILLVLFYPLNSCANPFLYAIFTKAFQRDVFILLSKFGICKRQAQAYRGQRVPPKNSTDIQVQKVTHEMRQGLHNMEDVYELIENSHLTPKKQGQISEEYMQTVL
Outline: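 TSHR-HEK293 cells were plated and held 18 h at 37C/5% CO2, then given compound plus Ro20-1724 and stimulated with TSH at 1.5 ng/mL final. After 30 min at room temperature, cAMP was detected with cAMP-d2/anti-cAMP-cryptate (1 h) by fluorescence.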

[9] = qHTS assay to identify small molecule agonists of the estrogen receptor alpha (ER-alpha) signaling pathway in the presence of an antagonist - cell viability counter screen (AID 1259386; active means well fitted curve in the direction sought with a large enough effect in the repeat runs; an effect the other way counts as inactive or inconclusive; further: series mostly up to about 92 µM; nearly all actives have a fitted effect of over 30% in size)
Outline: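 Compounds tested at 15 concentrations for 22 h at 37C alongside 10.0nM (final) ICI-182,780 antagonist, in VM7Luc4E2 cells grown in phenol red-free, charcoal-stripped medium. Viability read by CellTiter-Fluor fluorescence after 1 h reagent incubation.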

[10] = target: Progesterone receptor (Homo sapiens) (UniProt P06401); test: qHTS assay to identify small molecule agonists of the progesterone receptor (PR) signaling pathway (AID 1346784); further: nearly all actives have a fitted effect of over 30% in size; further: potency means the concentration at half of the fitted maximal effect
Progesterone receptor (Homo sapiens), sequence (P06401 whole entry, looked up): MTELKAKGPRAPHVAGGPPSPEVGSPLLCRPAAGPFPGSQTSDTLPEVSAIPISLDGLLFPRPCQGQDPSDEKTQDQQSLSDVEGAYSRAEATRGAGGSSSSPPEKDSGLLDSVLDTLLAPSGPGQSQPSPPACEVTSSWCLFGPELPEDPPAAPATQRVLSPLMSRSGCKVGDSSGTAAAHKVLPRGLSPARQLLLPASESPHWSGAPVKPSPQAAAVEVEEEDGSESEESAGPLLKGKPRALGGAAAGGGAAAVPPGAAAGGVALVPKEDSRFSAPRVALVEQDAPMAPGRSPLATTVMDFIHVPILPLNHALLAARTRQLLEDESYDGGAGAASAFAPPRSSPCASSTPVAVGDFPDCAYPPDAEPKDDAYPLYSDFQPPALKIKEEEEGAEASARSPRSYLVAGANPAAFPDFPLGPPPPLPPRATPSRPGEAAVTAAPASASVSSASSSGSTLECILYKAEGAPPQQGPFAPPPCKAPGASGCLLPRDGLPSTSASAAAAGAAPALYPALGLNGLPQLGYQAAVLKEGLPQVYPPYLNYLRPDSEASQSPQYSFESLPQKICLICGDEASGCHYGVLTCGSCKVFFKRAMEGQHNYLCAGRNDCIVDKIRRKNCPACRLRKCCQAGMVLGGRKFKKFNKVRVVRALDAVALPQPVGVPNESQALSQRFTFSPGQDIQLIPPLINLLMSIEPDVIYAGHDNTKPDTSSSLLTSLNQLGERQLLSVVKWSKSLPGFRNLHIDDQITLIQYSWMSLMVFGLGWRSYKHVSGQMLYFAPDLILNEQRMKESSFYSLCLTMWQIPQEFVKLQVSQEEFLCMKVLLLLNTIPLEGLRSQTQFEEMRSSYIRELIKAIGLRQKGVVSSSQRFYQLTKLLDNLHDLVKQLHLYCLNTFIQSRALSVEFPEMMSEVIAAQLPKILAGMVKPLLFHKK
Outline: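 Compounds were tested for PR agonism in HEK 293T cells bearing a beta-lactamase gene under UAS control. Treatment lasted 16 hr at 37C; signal came from fluorescence of a FRET substrate.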

[11] = target: Progesterone receptor (Homo sapiens) (UniProt P06401); test: qHTS assay to identify small molecule antagonists of the progesterone receptor (PR) signaling pathway (AID 1346795; active means well fitted inhibition curve with a large enough effect in the signal ratio in the repeat runs, not every such curve was filed as active; the % refers to the signal ratio)
Outline: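 In HEK293T cells bearing the PR-UAS-bla reporter, compound effects on promegestone-driven (1 nM) beta-lactamase expression are assessed after 16 hr using a fluorescent FRET substrate incubated 2 hr at room temperature.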

[12] = qHTS assay to identify small molecule antagonists of the progesterone receptor (PR) signaling pathway - cell viability counter screen (AID 1346798; active means well fitted curve in the direction sought with a large enough effect in the repeat runs; an effect the other way counts as inactive or inconclusive; further: series mostly up to about 92 µM; nearly all actives have a fitted effect of over 50% in size)
Outline: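 Following a 4 hr attachment, PR-UAS-bla HEK293T cells in charcoal-stripped FBS medium were exposed to compounds with R5020 for 16 hr; CellTiter-Glo was added and luminescence read after 30 min at room temperature.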

[13] = qHTS assay to identify small molecule agonists of the progesterone receptor (PR) signaling pathway - cell viability counter screen (AID 1346799); further: nearly all actives have a fitted effect of over 45% in size
Outline: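 Here, 3,000 PR-UAS-bla HEK293T cells per well were treated with compounds for 16 hr after a 6 hr preincubation at 37C and 5% CO2; cell viability is the CellTiter-Glo luminescence signal.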

[14] = qHTS assay to identify small molecule antagonists of the TGF-beta/Smad signaling pathway - cell viability counter screen (AID 1346824; active means well fitted curve in the direction sought with a large enough effect in the repeat runs; an effect the other way counts as inactive or inconclusive; further: nearly all actives have a fitted effect of over 50% in size)
Outline: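 SBE-bla HEK 293T cells were plated overnight at 37 C, then given compounds in DMSO plus TGF-beta1 (added as 0.25 ng/mL solution) for 5 hr. After the bla read, CellTiter-Glo was added to the same wells and luminescence read after 30 min at room temperature.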

[15] = qHTS assay to identify small molecule agonists of the TGF-beta/Smad signaling pathway - cell viability counter screen (AID 1346829; active means well fitted curve in the direction sought with a large enough effect in the repeat runs; an effect the other way counts as inactive or inconclusive; further: top concentration of the series differs between compounds; nearly all actives have a fitted effect of over 45% in size)
Outline: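 Tox21 qHTS format: SBE-bla HEK 293T cells treated with DMSO-dissolved compounds for 5 hr; CellTiter-Glo luminescence after 30 min at room temperature.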

[16] = qHTS assay to identify small molecule agonists of the TGF-beta/Smad signaling pathway (AID 1346859; active means well fitted activation curve with a large enough effect in the signal ratio in the repeat runs, not every such curve was filed as active; the % refers to the signal ratio; further: series mostly up to about 77 µM)
Outline: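 Each well held 4,000 SBE-bla HEK 293T cells incubated overnight before compound addition; 5 hr later the cleavable FRET substrate went on for 2 hr at room temperature, and fluorescence was read at two emissions.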

[17] = target: Thyrotropin-releasing hormone receptor (Homo sapiens) (UniProt P34981); test: qHTS assay to identify small molecule antagonists of the thyrotropin-releasing hormone receptor (TRHR) signaling pathway (AID 1346877; active means well fitted inhibition curve with a large enough effect in the repeat runs, not every such curve was filed as active; further: potency means the concentration at half of the fitted maximal effect; on activity, negative = inhibition: series mostly up to about 51 µM)
Thyrotropin-releasing hormone receptor (Homo sapiens), sequence (P34981 whole entry, looked up): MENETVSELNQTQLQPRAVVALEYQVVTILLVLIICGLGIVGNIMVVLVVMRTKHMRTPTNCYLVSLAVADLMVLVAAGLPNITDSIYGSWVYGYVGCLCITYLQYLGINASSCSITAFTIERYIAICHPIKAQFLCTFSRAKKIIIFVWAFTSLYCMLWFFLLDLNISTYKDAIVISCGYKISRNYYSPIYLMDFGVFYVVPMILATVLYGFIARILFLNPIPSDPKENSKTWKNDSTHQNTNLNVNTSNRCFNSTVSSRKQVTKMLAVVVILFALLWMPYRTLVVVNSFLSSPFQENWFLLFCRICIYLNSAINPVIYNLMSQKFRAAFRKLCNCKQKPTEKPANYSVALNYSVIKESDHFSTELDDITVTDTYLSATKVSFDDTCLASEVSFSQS
Outline: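 Antagonist mode: after a 5 min room-temperature compound exposure, cells were stimulated with 1 nM (final) TRH. Dye-loaded TRHR-HEK293 cells were used, and calcium-dependent fluorescence was followed for 3 min, with 15-point titrations run in triplicate.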

[18] = target: Thyrotropin-releasing hormone receptor (Homo sapiens) (UniProt P34981); test: qHTS assay to identify small molecule agonists of the thyrotropin-releasing hormone receptor (TRHR) signaling pathway (AID 1346891); further: potency means the concentration at half of the fitted maximal effect; on activation: series mostly up to about 58 µM
Outline: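 Screening of agonists relied on calcium signalling in HEK293 cells expressing human TRHR: dye loading 2 h at 37 °C preceded compound addition and a 3-min fluorescence time course.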

[19] = target: Estrogen receptor beta (Homo sapiens) (UniProt Q92731); test: qHTS assay to identify small molecule agonists of the estrogen receptor beta (ER-beta) signaling pathway (AID 1259377; active means well fitted activation curve with a large enough effect in the signal ratio in the repeat runs, not every such curve was filed as active; the % refers to the signal ratio)
Outline: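 Read-out: beta-lactamase FRET fluorescence. Cell line: ER-beta-UAS-bla HEK293T in 2% charcoal-stripped FBS. Exposure: 16 hr at 37C. Substrate step: 2 h at room temperature.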

[20] = target: Androgen receptor (Homo sapiens) (UniProt P10275); test: qHTS assay to identify small molecule agonists of the androgen receptor (AR) signaling pathway in the presence of an antagonist (AID 1259381); further: nearly all actives have a fitted effect of over 15% in size
Androgen receptor (Homo sapiens), sequence (P10275 whole entry, looked up): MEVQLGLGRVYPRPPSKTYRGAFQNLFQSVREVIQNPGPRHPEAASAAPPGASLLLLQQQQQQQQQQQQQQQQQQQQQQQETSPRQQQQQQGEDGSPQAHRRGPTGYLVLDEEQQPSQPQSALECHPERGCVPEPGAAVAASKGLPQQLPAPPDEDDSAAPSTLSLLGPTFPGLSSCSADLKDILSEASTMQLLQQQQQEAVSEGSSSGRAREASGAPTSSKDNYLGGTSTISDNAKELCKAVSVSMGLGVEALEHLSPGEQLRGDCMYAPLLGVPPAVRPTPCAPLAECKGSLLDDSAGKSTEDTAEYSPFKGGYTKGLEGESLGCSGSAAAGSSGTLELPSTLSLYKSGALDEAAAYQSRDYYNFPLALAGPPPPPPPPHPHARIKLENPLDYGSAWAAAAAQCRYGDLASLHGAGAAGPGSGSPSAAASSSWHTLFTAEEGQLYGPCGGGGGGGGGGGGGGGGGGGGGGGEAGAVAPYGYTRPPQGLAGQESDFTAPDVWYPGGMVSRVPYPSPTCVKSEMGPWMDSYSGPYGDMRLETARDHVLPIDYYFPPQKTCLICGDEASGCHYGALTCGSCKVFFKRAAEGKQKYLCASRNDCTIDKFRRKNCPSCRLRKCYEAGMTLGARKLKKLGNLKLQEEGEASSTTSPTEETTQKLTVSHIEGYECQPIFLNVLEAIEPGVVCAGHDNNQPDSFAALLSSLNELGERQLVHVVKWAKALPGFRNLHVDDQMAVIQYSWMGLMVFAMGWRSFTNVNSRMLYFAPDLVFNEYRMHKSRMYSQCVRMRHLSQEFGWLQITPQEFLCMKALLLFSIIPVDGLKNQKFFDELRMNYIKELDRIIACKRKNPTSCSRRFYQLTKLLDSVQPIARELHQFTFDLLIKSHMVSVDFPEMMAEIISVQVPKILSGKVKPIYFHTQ
Outline: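 Agonist-mode confirmation run against 3.0 uM final nilutamide: compounds titrated at 15 concentrations onto MDA-kb2 MMTV-luciferase reporter cells. Luminescence measured with ONE-Glo following 16 hr incubation, 37C, 0% CO2.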
On the % scale 0 is the no-effect control and ±100 the full control effect.

Oc1ccc(O)cc1
inactive: Potency [2] | Potency [3] | Potency [4] | Potency [5] | Potency [6] | outcome [7] | Potency [8] | Potency [9] | Potency [10] | Potency [11] | Potency [12] | Potency [13] | Potency [14] | Potency [15] | outcome [16] | Potency [17] | Potency [18]
active: Potency [1] 4.3 µM and 2.17 µM and 6.68 µM

Cc1c(C(N)=O)cc([N+](=O)[O-])cc1[N+](=O)[O-]
inactive: Potency [1] | Potency [19] | Potency [2] | Potency [3] | Potency [4] | Potency [6] | outcome [7] | Potency [8] | Potency [10] | Potency [11] | Potency [12] | Potency [13] | Potency [15] | outcome [16]

OCCO
inactive: Potency [1] | Potency [3] | Potency [4] | outcome [20] | Potency [6] | outcome [7] | Potency [8] | Potency [9] | Potency [10] | Potency [11] | Potency [12] | Potency [14] | Potency [15] | outcome [16] | Potency [17] | Potency [18]

c1cc(-c2ccncc2)ccn1
inactive: Potency [1] | Potency [19] | Potency [2] | Potency [3] | Potency [4] | Potency [6] | outcome [7] | Potency [8] | Potency [10] | Potency [11] | Potency [12] | Potency [13] | Potency [14] | Potency [15] | outcome [16] | Potency [17] | Potency [18]

O=C=Nc1ccc(Cc2ccc(N=C=O)cc2)cc1
inactive: Potency [1] | Potency [19] | Potency [2] | Potency [3] | Potency [4] | outcome [7] | Potency [8] | Potency [10] | Potency [12] | Potency [13] | Potency [14] | Potency [15] | outcome [16]

C[C@]12CC[C@H]3[C@@H](CCC4=CC(=O)CC[C@@]43C)[C@@H]1CC[C@@H]2C(=O)CO
active: Potency [10] 237 nM
15.4 µM (active) and inactive: Potency [1]
inactive: Potency [19] | Potency [2] | Potency [3] | Potency [5] | Potency [6] | Potency [9] | Potency [11] | Potency [12] | Potency [14] | Potency [15] | outcome [16] | Potency [17] | Potency [18]

Cc1ccc(C)c(O)c1C
inactive: Potency [1] | Potency [3] | Potency [4] | outcome [20] | Potency [5] | Potency [6] | outcome [7] | Potency [8] | Potency [9] | Potency [10] | Potency [11] | Potency [12] | Potency [13] | Potency [14] | Potency [15] | outcome [16] | Potency [17] | Potency [18]

Cc1cc2nc3c(=O)[nH]c(=O)nc-3n(C[C@H](O)[C@H](O)[C@H](O)CO)c2cc1C
active: Potency [17] 33.5 µM and 19.8 µM | Potency [18] 10.9 µM and 6.42 µM and 6.57 µM
inactive: Potency [1] | Potency [19] | activity, negative = inhibition [2] -6.01% [at 19 µM] | Potency [4] | Potency [5] | cAMP activity change [7] -5.16% [at 18.9 µM] | Potency [10] | activity change, negative = inhibition [11] -6.9% [at 18.9 µM] | Potency [12] | Potency [14] | Potency [15] | activation [16] -2.99% [at 15.8 µM] | activity, negative = inhibition [17] -21.3% [at 10.5 µM]
